A selection: hits, their analogues and other compounds. The true share with any hit is near 28%.
CYP2C9 inhib = blocks human cytochrome P450 2C9; CYP2C9 Supersomes, luciferin-H conversion, luminescence; inhibition, % at 5 µM; 96,000 compounds, 20% hits; P11712;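 active means blocking of liver enzyme CYP2C9 beyond about 50% at 5 µM, limit read from the data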
CYP2C19 inhib = blocks human cytochrome P450 2C19; inhibition, % at 5 µM; 96,000 compounds, 21% hits; AID 778; CYP2C19 Supersomes, luciferin-H EGE luminescence, 30 min;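 active means CYP2C19 inhibition above a set limit at 5 µM in the primary screen, cut at about 50% in these data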
hDAT+cocaine = modulates human dopamine transporter uptake under cocaine. Q01959. LLC-PK1 hDAT cells, [14C]-dopamine uptake with cocaine IC80; actives deviate in either direction. B-score at 10 µM. 110,000 compounds, 1.3% hits;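 active means Z score or B-score, a plate-position-corrected score, falls beyond the plate's 99.7% confidence bounds, in either direction; inactive means both scores lie inside the 99.7% bounds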
Target sequence (Q01959 whole entry, looked up): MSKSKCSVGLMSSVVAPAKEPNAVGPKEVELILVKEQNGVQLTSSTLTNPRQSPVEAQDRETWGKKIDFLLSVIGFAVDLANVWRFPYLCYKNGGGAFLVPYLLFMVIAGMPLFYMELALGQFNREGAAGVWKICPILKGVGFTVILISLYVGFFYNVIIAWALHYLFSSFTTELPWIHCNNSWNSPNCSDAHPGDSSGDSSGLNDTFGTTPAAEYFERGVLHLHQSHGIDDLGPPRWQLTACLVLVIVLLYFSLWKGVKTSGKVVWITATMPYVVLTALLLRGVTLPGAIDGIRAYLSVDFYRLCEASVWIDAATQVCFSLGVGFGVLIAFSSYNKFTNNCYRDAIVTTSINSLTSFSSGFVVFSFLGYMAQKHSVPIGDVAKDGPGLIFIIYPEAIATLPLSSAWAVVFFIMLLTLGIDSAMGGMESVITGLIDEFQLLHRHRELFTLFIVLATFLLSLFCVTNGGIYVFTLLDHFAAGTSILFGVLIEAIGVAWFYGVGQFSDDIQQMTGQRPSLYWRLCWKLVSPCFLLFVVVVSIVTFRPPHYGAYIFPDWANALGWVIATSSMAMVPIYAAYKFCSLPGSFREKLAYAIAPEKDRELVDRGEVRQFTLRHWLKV
CYP2C9 activ = CYP2C9 (human) activation | P11712 | recombinant CYP2C9, luciferin-H conversion, luminescence; active compounds read high; factor 1 = untreated enzyme, 0 = blocked | activation factor at 5 µM | 96,000 compounds, 1.4% hits | AID 1024;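 active means activation factor of 2 or more for CYP2C9 at a 5 µM dose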
CYP2C19 act = cytochrome P450 2C19 (human) activation | P33261 | recombinant CYP2C19, luciferin-H EGE luminescence; active compounds read high; 0 = fully inhibited enzyme, 1 = untreated enzyme | activation factor at 5 µM | 96,000 tested, under 10 active;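 active means activation factor of at least 2 at 5 µM in the primary screen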
D1 allo mod = allosterically modulates the human D1 dopamine receptor | AID 641 | B-score at 10 µM | 58,000 compounds, 5.9% hits | P21728 | HEK293 D1, CRE-luciferase, dopamine EC30 potentiation; actives deviate in either direction;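 active means luminescence count or its row- and column-corrected plate score outside the 99.7% band of the plate's sample wells, on either side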
A number is an active result; . = inactive; / = no result shown.

SMILES	CYP2C9 inhib	CYP2C19 inhib	hDAT+cocaine	CYP2C9 activ	CYP2C19 act	D1 allo mod
CCOC(=O)c1ccc(NC(=O)c2nn(CC)cc2Br)cc1	.	.	.	.	.	.
O=C(O)CSCC(=O)Nc1ccc(S(=O)(=O)N2CCCCC2)cc1	.	.	.	.	.	.
CCOC(=O)c1ccc(Nc2cc(C)nc(-c3ccccc3O)n2)cc1	57	.	.	.	.	.
CCOC(=O)c1ccc(NCc2ccc3c(c2)OCO3)cc1	.	.	.	.	.	.
COc1cccc(C(=O)Nc2ncc3c(n2)CC(c2ccc(OC)cc2OC)CC3=O)c1 (stereo not given)	89	80	.	.	.	.
c1ccc2c(-c3nc4ncccc4o3)cccc2c1	.	.	/	3.3	.	.
CCOCCCN(C(=O)CNC(=O)c1ccco1)C(C(=O)NC1CCCC1)c1ccccc1C (stereo not given)	.	.	.	.	.	.
Cc1cc(=O)[nH]c(SCc2cccc(Br)c2)n1	74	.	.	.	.	.
CCOc1ccc(CCNC(=O)c2ccc(N3CCCC3=O)cc2)cc1OCC	.	.	-7.71	.	.	/
O=C1Nc2ncccc2OC1CCO (stereo not given)	.	.	.	.	.	/
COc1cccc(Nc2c(F)c(F)c(F)c(F)c2C(=O)O)c1	61	.	.	.	.	.
O=C(OCCN=C1NS(=O)(=O)c2ccccc21)C1CC(=O)N(c2ccc(Cl)cc2)C1 (stereo not given)	63	.	.	.	.	.
Cc1ccc(N/N=C/c2c(O)cc(C)oc2=O)cc1	50	.	.	.	.	/
CC(C)C(=O)Nc1ccc(Nc2ccccc2)cc1	55	55	/	.	.	.
O=C(c1cc2c(ccc3ccccc32)oc1=O)N1CCCC1	73	.	.	.	.	/
Cc1ccc(C(=O)OCC(=O)Nc2cc(F)ccc2F)cc1NC(=O)c1ccco1	.	.	.	.	.	/
CC(C)(C)c1ccc(S(=O)(=O)Nc2cccnc2)cc1	.	62.4	.	.	.	/
CCc1ccc(OC)c(S(=O)(=O)NCCOc2ccccc2)c1	.	75	.	.	.	.
CC(Nc1n[nH]c(=S)[nH]c1=O)C(=O)OCc1ccccc1 (stereo not given)	90	.	.	.	.	.
Nc1c(-c2ccccc2)cnn1-c1cccc([N+](=O)[O-])c1	.	.	.	.	.	/
CCOC(=O)C1=C(C)N=C2SC(CC)C(=O)N2C1c1cccc(F)c1 (stereo not given)	75	91	.	.	.	.
CCS(=O)(=O)N1CCCC(C(=O)N2CCc3ccccc3C2)C1 (stereo not given)	.	.	/	.	.	.
CC1=CC(C#N)(C#N)C(C#N)(C#N)C(c2ccccc2)N1 (stereo not given)	89.6	.	.	.	.	.
COc1ccc2nc(C)[nH]c(=O)c2c1	.	.	.	.	.	.
COCCNC(=O)c1c(NC(=O)c2nc(SC)ncc2Cl)sc2c1CCCC2	.	.	.	.	.	/
SMILES	CYP2C9 inhib	CYP2C19 inhib	hDAT+cocaine	CYP2C9 activ	CYP2C19 act	D1 allo mod
COc1ccc(CCNC(=O)c2nnn(-c3ccc4c(c3)OCCO4)c2N)cc1OC	.	.	.	.	.	/
Cc1cc(N2CCOCC2)n2nc(-c3cccc(F)c3)cc2n1	/	/	.	/	/	.
Cc1ccc(CNC(=O)CSc2nc3ccsc3c(=O)n2NC(=O)c2ccccc2)cc1	64	.	.	.	.	/
CCn1c(SCC(=O)N2CCOCC2)nnc1-c1cccs1	.	.	.	.	.	.
COc1ccc(NC(=O)C2Cc3ccccc3C(=O)O2)cc1 (stereo not given)	/	/	.	/	/	.
O=C1Nc2ccc(NS(=O)(=O)c3cccs3)c3cccc1c23	89	89	/	.	.	/
c1ccc(-c2cc(-c3nnc4n3N=C(c3ccc5ccccc5c3)CS4)[nH]n2)cc1	.	.	.	.	.	/
CC(Oc1ccc(Cl)cc1Cl)C(=O)Nc1ccncc1 (stereo not given)	98	100	.	.	.	.
COc1cc(OC)cc(C(=O)NC2CCN(CC(=O)Nc3cccc4ccccc34)CC2)c1	/	/	3.52	/	/	/
O=C(c1cnc2n(c1=O)CCS2)N(C1CCCCC1)C1CCCCC1	.	.	.	.	.	.
CCN(CC)c1ccc(NC(=O)CN2CCN(CC(=O)Nc3ccccc3F)CC2)cc1	.	.	2.5	.	.	.
COc1ccc(S(=O)(=O)N2CCCN(CC(=O)Nc3ccc(OC)c(Cl)c3)CC2)cc1	.	59.2	.	.	.	.
COc1cccc(NC(=O)c2ccccc2-c2nc(-c3ccc(Cl)cc3)no2)c1	83	69	.	.	.	.
O=C(O)c1oc2ccccc2c1CN1CCN(c2ccccc2)CC1	.	.	.	.	.	.
CC(=O)N1CCN(c2ccc(OC[C@H]3CO[C@](Cn4ccnc4)(c4ccc(Cl)cc4Cl)O3)cc2)CC1	/	/	3.83	/	/	/
O=C1Nc2ccc(S(=O)(=O)NCc3ccco3)c3cccc1c23	/	/	.	/	/	.
Cc1ccc2cc3c(NC(=O)C(C)C)nn(C)c3nc2c1	70	.	.	.	.	.
CCn1c(O)c(C=NC2CCCC2)sc1=S	51	69	.	.	.	/
CC(C)n1c(-c2ccc(N(C)C)cc2)nc2ccccc21	62.1	61.1	.	.	.	-4.62
CCOC(=O)c1cnc2c(C)cccc2c1NCc1ccco1	.	.	.	.	.	.
COc1ccc(CN2CCSCC2)cc1C	.	.	.	.	.	/
Cc1cc(C)nc(N2CCN(CC(=O)NCc3ccccc3)CC2)n1	.	.	.	.	.	/
CCCC1c2ccc(C)n2CCN1C(=O)Nc1ccc(F)cc1 (stereo not given)	.	.	.	.	.	/
COc1cccc(-c2nnc(SCc3nc4ccccc4[nH]3)n2N)c1	.	.	/	.	.	.
CSc1sc(C)cc1C1C(C#N)=C(N)N(c2cccnc2)C2=C1C(=O)CC(C)(C)C2 (stereo not given)	.	.	.	.	.	.
SMILES	CYP2C9 inhib	CYP2C19 inhib	hDAT+cocaine	CYP2C9 activ	CYP2C19 act	D1 allo mod
O=C(NN=C1CCCC1)C(=O)Nc1cccc(C(F)(F)F)c1	.	.	.	.	.	/
Cc1ccccc1NC(=O)CCC(=O)OCCCC(F)(F)C(F)(F)F	.	.	.	.	.	.
CCc1ccc2[nH]c(=O)c(CN(CCCN3CCOCC3)C(=O)Nc3ccc(Cl)cc3)cc2c1	.	.	.	.	.	.
NS(=O)(=O)c1ccc(CCNC(=O)c2ccc(S(=O)(=O)N3CCCCC3)cc2)cc1	61	.	.	.	.	/
CS(=O)(=O)N1CCN(c2nc3ccccc3s2)CC1	.	.	.	.	.	.
COCCOC(=O)C1=C(C)NC2=C(C(=O)CCC2)C1c1ccc(N(C)C)cc1 (stereo not given)	.	.	3.06	.	.	.
O=[N+]([O-])c1ccc2c(c1)C(N1CCOCC1)/C(=C/COc1ccc(Cl)cc1Cl)O2 (stereo not given)	77.2	.	.	.	.	/

Compound activity from PubChem BioAssay.
